PubChem BioAssay (NCATS)
Results filed as inconclusive are left out. Active and inactive are the calls of the source. Calls follow the shape of the dose curve; as a rule, active = well fitted curve in the direction sought with a large enough effect; inconclusive = small, poorly fitted or top-dose-only effect, or another doubt; inactive = no such curve, though single readings can be large; an effect the other way counts as inactive or inconclusive.

Experiments:
[1] = biological target: Cellular tumor antigen p53 (Homo sapiens) (UniProt P04637); assay: Primary qHTS for small molecule compounds that upregulate eGFP-tagged delta133p53alpha (in N-terminal) cells. (AID 2060322); settings: NCI-H358 eGFP-delta133p53alpha fluorescence, 24 h; activation: hits give high values;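 also: cells pre-induced with doxycycline then dosed without doxycycline; series mostly up to about 56 µM; 0% = DMSO vehicle and 100% = reference activator; nearly all actives have a fitted effect of over 75% in size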
Chain of Cellular tumor antigen p53 (Homo sapiens) (P04637 whole entry, looked up): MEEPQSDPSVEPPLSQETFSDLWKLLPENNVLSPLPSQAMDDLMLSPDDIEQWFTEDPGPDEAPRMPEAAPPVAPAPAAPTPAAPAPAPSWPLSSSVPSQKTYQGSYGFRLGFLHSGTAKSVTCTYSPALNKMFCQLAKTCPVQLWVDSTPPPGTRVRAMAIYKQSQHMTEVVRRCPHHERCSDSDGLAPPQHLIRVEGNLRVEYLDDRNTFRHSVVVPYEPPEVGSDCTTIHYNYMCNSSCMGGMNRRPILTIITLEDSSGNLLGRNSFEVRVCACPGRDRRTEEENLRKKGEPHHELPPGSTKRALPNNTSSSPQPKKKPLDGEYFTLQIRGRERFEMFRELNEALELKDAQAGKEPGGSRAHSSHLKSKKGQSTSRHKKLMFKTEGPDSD
Summary of the method: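 NCI-H358 cells pre-induced 24 h with 10 ng/ml doxycycline for eGFP-delta133p53alpha, plated dox-free and exposed 24 h at 37C to titrated compounds. Fixed, Hoechst-stained; gated GFP peak intensity by laser scanning cytometry, normalized to DMSO (0%) and 57.5 uM 5-azacytidine (100%).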

[2] = biological target: Aldehyde dehydrogenase, mitochondrial (Homo sapiens) (UniProt P05091); assay: qHTS for Inhibitors of the Aldehyde Dehydrogenase Family (ALDH2) Primary screen (AID 2061308);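 also: plate controls were vehicle for no effect and reference inhibitor for full effect; nearly all actives have a fitted effect of over 55% in size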
[3] = biological target: Retinaldehyde dehydrogenase 3 (Homo sapiens) (UniProt P47895); assay: qHTS for Inhibitors of the Aldehyde Dehydrogenase Family (ALDH1A3) Primary screen (AID 2061315);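 also: plate controls were DMSO vehicle for no effect and reference inhibitor for full effect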

O=C(COc1cccc2c(=O)[nH]ccc12)c1ccccc1
inactive: activation [1] -14.5% | Potency [2] | Potency [3]

CC(=O)OC1C(OC(=O)c2ccccc2)C2C(C)(C)CCC(OC(C)=O)C2(C)C23CCC(C)(C2)C(=O)CC13 (stereo not given)
inactive: activation [1] -14.5% | Potency [2] | Potency [3]

COC1CC(=O)C23C(=O)NC(CC(C)C)C2C(C)C(C)=CC3/C=C(\C)CCCC1O (stereo not given)
inactive: activation [1] 16.8% | Potency [2] | Potency [3]

OCCc1ccc(O[C@@H]2O[C@H](CO)[C@@H](O)[C@H](O)[C@H]2O)cc1
inactive: activation [1] -7.14% | Potency [2] | Potency [3]

CCC(C)C(=O)OC1CC(O)C23C4OCC5(C(O)CC2C1(C)C(O)O4)C3C(=O)CC1(C)C(c2ccoc2)CC2OC215 (stereo not given)
inactive: activation [1] 22.1% | Potency [2] | Potency [3]

C=C(C(=O)O)C1CCC2(C)CCC(O)C(=C)C2C1 (stereo not given)
inactive: activation [1] 9.82% | Potency [2] | Potency [3]

CC(CCC1(O)OC2CC3C4CC=C5CC(O[C@@H]6O[C@H](CO)[C@@H](O[C@@H]7O[C@H](CO)[C@@H](O)[C@H](O)[C@H]7O)[C@H](O)[C@H]6O[C@@H]6O[C@@H](C)[C@H](O)[C@@H](O)[C@H]6O)CCC5(C)C4CCC3(C)C2C1C)CO[C@@H]1O[C@H](CO)[C@@H](O)[C@H](O)[C@H]1O (stereo not given in full)
inactive: activation [1] 12.5% | Potency [2] | Potency [3]

C[C@@H]1O[C@@H](O[C@H]2[C@H](O)[C@@H](O)[C@H](OC3CCC4(C)C5CCC(C)(C(CO)OC6OC(CO)C(O)C(O)C6O)CC5=CCC4C3(C)C)O[C@@H]2CO)[C@H](O)[C@H](O)[C@H]1O (stereo not given in full)
inactive: activation [1] -22.9% | Potency [2] | Potency [3]

CO[C@@H]1[C@H](O)CCC2(CO2)[C@H]1[C@@]1(C)O[C@@H]1CC=C(C)C (stereo not given in full)
inactive: activation [1] 0.763% | Potency [2] | Potency [3]

CC(C)OC(=O)N1CCC(Oc2ncnc3c2cnn3-c2ccc(S(C)(=O)=O)cc2F)CC1
inactive: activation [1] 4.3% | Potency [2] | Potency [3]

C=C1C(OC(C)=O)C(=O)C2C(C)(C)C(OC(C)=O)CCC2(C)C1CC(OC(C)=O)/C(C)=C/COC(C)=O (stereo not given)
inactive: activation [1] 17.6% | Potency [2] | Potency [3]

N#CCc1ccc(O)cc1O[C@@H]1O[C@H](CO)[C@@H](O)[C@H](O)[C@H]1O
inactive: activation [1] -11.6% | Potency [2] | Potency [3]

O=C(CCc1ccccc1)N1CCC(O)(Cn2cnc3cc(Cl)ccc3c2=O)CC1
inactive: activation [1] -13.7% | Potency [2] | Potency [3]

Cc1cccc(N2CCN(C(=O)c3cc(S(=O)(=O)N(C)C)ccc3N3CCCC3)CC2)c1C
inactive: activation [1] -4.33% | Potency [2] | Potency [3]

COC1OC(=O)C2=C1C1(C)CCCC(C)(C)C1CC2O (stereo not given)
inactive: activation [1] -8.04% | Potency [2] | Potency [3]

COCC1OC(OC(C)(C)C2CCC3(C)C=C(C4CCC5C4(C)CC(O)C4OC(C(C)(C)O)CCC45C)CCC3O2)C(NC(C)=O)C(O)C1O (stereo not given)
inactive: activation [1] 5.34% | Potency [2] | Potency [3]

C/C=C(\C)C(=O)O[C@H]1[C@H](O)[C@]2(COC(C)=O)[C@H](O)C[C@]3(C)C(=CCC4[C@@]5(C)CC[C@H](O[C@@H]6O[C@H](C(=O)O)[C@@H](O[C@@H]7O[C@H](CO)[C@@H](O)[C@H](O)[C@H]7O)[C@H](O)[C@H]6O[C@@H]6O[C@H](CO)[C@@H](O)[C@H](O)[C@H]6O)[C@](C)(CO)C5CC[C@]43C)[C@@H]2CC1(C)C (stereo not given in full)
inactive: activation [1] -8.4% | Potency [2] | Potency [3]

CC1OC(OC2CCC3(C)C(CCC4(C)C3C=CC35OCC6(CCC(C)(C)CC63)CCC45C)C2(C)CO)C(OC2OC(CO)C(O)C(O)C2O)C(O)C1OC1OC(CO)C(O)C(O)C1O (stereo not given)
inactive: activation [1] 14.3% | Potency [2] | Potency [3]

CC1CC2(O)OC(=O)C3=C2C(CCC3)[C@@]12C[C@@H](c1ccoc1)OC2=O (stereo not given in full)
inactive: activation [1] -12.2% | Potency [2] | Potency [3]

CCCOC(c1cc2nccc(C(=O)O)c2[nH]1)c1ccccc1Cl (stereo not given)
inactive: activation [1] 0.333% | Potency [2] | Potency [3]

CC1OC(OC2C(C)OC(OC3C(O)C(CO)OC(O[C@H]4CC[C@@]5(C)C(CC[C@]6(C)C5CC=C5C7[C@@H](C)[C@H](C)CC[C@]7(C(=O)O)CC[C@]56C(=O)O)C4(C)C)C3O)C(O)C2O)C(O)C(O)C1O (stereo not given in full)
inactive: activation [1] 3.82% | Potency [2] | Potency [3]

C[C@@H]1C(=O)O[C@H](C)[C@H]1CC(=O)[C@](C)(O)[C@H]1CC[C@@]2(O)C3=CC(=O)[C@@H]4C[C@@H](O)[C@@H](O)C[C@]4(C)C3CC[C@]12C (stereo not given in full)
inactive: activation [1] -6.11% | Potency [2] | Potency [3]

NC(N)=N/N=C/c1ccccc1Cl
inactive: activation [1] 3.67% | Potency [2] | Potency [3]

C[C@]12C=C[C@@]3(CCC4[C@](C)(CO)CCC[C@@]4(C)C3CC1)C2 (stereo not given in full)
inactive: activation [1] -5.36% | Potency [2] | Potency [3]

COc1cc([C@H]2OC[C@@H]3[C@@H](c4ccc(O[C@@H]5O[C@H](CO)[C@@H](O)[C@H](O)[C@H]5O)c(OC)c4)OC[C@]23O)ccc1O
inactive: activation [1] 3.57% | Potency [2] | Potency [3]
